MgrA-DNA mod = S. aureus MgrA activity modulators, primary screen, biochemical, S. aureus Newman, fluorescence polarization; MgrA-DNA binding; AID 602314, 2012; 84,000 compounds, 0.13% hits; inhibition, % (no concentration beside the values); in the data active = inhibition above about 30%, passing the limit was not always enough;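 note: 0% = protein plus DNA without compound and 100% = DNA alone without protein; higher means less MgrA bound to DNA so lower polarization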
Active calls of the source: *; + = active, no number. The sample as a whole holds a higher share of hits than the screen did.

SMILES | MgrA-DNA mod
Cc1cc(NS(=O)(=O)c2ccc(NC(=O)c3ccc(Cl)cc3)cc2)no1 | 2.4
COc1cccc(C2C3=C(CC(C)(C)CC3=O)OC3=C2C(=O)CC(C)(C)C3)c1OCc1ccccc1Cl | 0.1
CCC(C(=O)NC(C)c1ccc2c(c1)OCO2)c1ccccc1 (stereo not drawn) | -2.8
O=C(O)CCC(=O)N1N=C(c2cccs2)CC1c1ccccc1O (stereo not drawn) | -1.1
Cc1ccc(OC(C)n2ccc3c2CCCC3)cc1 (stereo not drawn) | 1.3
Cc1ccc(C)n1-c1ccc(C(=O)O)cc1 | 99.5*
O=S1(=O)C=C(Sc2nnnn2-c2ccccc2)c2ccccc21 | 11.3
CCC(=O)Oc1ccc(C(=O)N2CCCCC2)cc1 | 1.6
O=C1CC(=O)c2c1cccc2[N+](=O)[O-] | 35.4
COc1cccc2c1C(=O)c1c(O)c3c(c(O)c1C2=O)C[C@@](O)(C(=O)CO)C[C@@H]3O[C@H]1C[C@H](N)[C@H](O)[C@H](C)O1 | +
CN1C(=O)/C(=c2/[nH][nH]c(=O)/c2=C\C=C\c2ccccc2)C(=O)c2ccccc21 | 55.7*
CN1CCCc2cc(/C=C3\CC/C(=C/c4ccc5c(c4)N(C)CCC5)C3=O)ccc21 | 18.4
N#Cc1c(-c2cccs2)cc(-c2ccccc2)[nH]c1=O | 0.4
Cc1ccc(C(=O)Nc2nc3c(s2)CCCC3)cc1 | 0.3
CCOC(=O)C1=C(c2ccccc2)Nc2ncnn2C1c1ccc(OCc2ccccc2)cc1 (stereo not drawn) | -0.2
O=C(/C=C/c1ccccc1)Nc1nc2c(s1)CCCC2 | 0.0
CC1=C(c2ccc(C)cc2)S(=O)(=O)NC1=NCc1ccccn1 | 4.2

Bioassay records: PubChem BioAssay, ICCB-Longwood Screening Facility, Harvard Medical School
